Source: PubChem
Sampled rows, rich in hits. Any-hit rate of the full collection: about 4.1%.
UHRF1 MBD2 ctr = UHRF1 methylated DNA binding inhibitors, primary screen, counter-screen for MBD2 inhibitor project, biochemical, TR-FRET, human UHRF1, single concentration; E3 ubiquitin-protein ligase UHRF1 (Homo sapiens), Q96T88; UHRF1 binding to methylated oligo; inhibition, % at 4.4 µM; hit rate 0.75% among 370,000; in the data active = inhibition above about 21%;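 also: UHRF1 SRA domain binding a hemimethylated CpG hairpin DNA probe; 0% = median of test compound wells and 100% = reference inhibitor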
LEDGF integ inh = blockers of LEDGF/p75-dependent integrase strand transfer – biochemical, TR-FRET, high throughput, primary screen; HIV-1 integrase (with human LEDGF/p75); TR-FRET IN-LEDGF/p75 DNA integration, Eu/Cy5; inhibition, % at 3.7 µM; hit rate 0.64% among 370,000; AID 743269, 2014;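 active = inhibition above the screen-wide mean plus 3 SD, cut at about 13% in these data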;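 also: signal is the Cy5 over europium emission ratio at 671 and 618 nm; 0% = plate median of compound wells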
PRMT1 inh = PRMT1 methyltransferase inhibitors, primary screen, biochemical, fluorescence polarization. hit rate 1.3% among 370,000. AID 652257, 2013. recombinant PRMT1, activity-based probe fluorescence polarization. inhibition, % at 2.79 µM. Protein arginine N-methyltransferase 1 (Homo sapiens), Q99873;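 active = inhibition above about 21% made by adding two undisclosed values, limit read from the data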
Target sequence (Q99873 whole entry, looked up): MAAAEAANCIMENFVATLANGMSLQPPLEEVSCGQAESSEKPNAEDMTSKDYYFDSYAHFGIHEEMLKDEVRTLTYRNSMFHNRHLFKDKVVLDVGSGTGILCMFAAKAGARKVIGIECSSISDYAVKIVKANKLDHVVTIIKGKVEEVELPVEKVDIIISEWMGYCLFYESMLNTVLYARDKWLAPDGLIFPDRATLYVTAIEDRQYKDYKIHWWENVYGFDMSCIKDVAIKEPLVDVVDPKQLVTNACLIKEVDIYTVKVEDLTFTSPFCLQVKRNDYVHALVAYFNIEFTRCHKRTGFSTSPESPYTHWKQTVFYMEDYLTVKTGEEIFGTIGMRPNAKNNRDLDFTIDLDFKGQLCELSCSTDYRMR
ABHD5 PLIN5 PPI = ABHD5-PLIN5 interaction inhibitors, primary screen, cell lysate, split luciferase complementation, luminescence; Split G. princeps luciferase complementation, 4 h; inhibition, % at 4 µM; hit rate 0.78% among 360,000; AID 602281, 2012;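 active = inhibition above the mean inhibition across every tested compound plus 3 SD, cut at about 22% in these data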;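 also: 0% = DMSO only wells and the 100% control is not disclosed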
MBD2 DNA inh = inhibitors of MBD2 binding to methylated DNA, primary screen, biochemical, TR-FRET, DNA-binding domain, human; Methyl-CpG-binding domain protein 2 (Homo sapiens), Q9UBB5; MBD2 binding to methylated oligonucleotide; inhibition, % at 4.4 µM; hit rate 0.31% among 370,000; AID 686964, 2013; in the data active = inhibition above about 13%
rCAG RNA binder = binders of r(CAG) RNA repeats, primary screen, biochemical, fluorescence. r(CAG) RNA repeat, TO-PRO-1 dye displacement fluorescence. hit rate 1.3% among 370,000. inhibition, % at 3 µM;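 active = inhibition above the plate cutoff, the mean of all test compounds on that plate plus 3 SD, cut at about 35% in these data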;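 also: 0% = DMSO alone and 100% = 100 µM mitoxantrone as full dye displacement; higher means more dye released from RNA so lower well fluorescence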
rCAG bind conf = small molecules binding CAG repeat RNA – biochemical, fluorescence, confirmation; shares compounds with rCAG RNA binder; r(CAG) RNA repeat, TO-PRO-1 dye displacement fluorescence; inhibition, % at 3 µM; hit rate 70% among 4,300; AID 652065, 2013;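 active = inhibition above a per-plate cutoff, the mean inhibition of sample wells plus 3 SD, cut at about 35% in these data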;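 also: loss of TO-PRO-1 fluorescence as compound displaces dye from 1x1 AA loop RNA; 0% = DMSO only wells and 100% = 100 µM mitoxantrone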
dCAG dye counter = displacement of TO-PRO-1 from CAG DNA duplex, counter-screen for rCAG RNA repeat binder project, biochemical, fluorescence, TO-PRO-1 dye, d(CAG) DNA oligo; shares compounds with rCAG RNA binder; d(CAG) DNA oligo TO-PRO-1 dye displacement; inhibition, % at 3 µM; hit rate 94% among 4,300; AID 652068, 2013;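 active = inhibition above its plate's cutoff, the mean test-well inhibition plus 3 SD, cut at about 4.8% in these data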;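 also: 0% = DNA dye mix with DMSO and 100% = 100 µM mitoxantrone; hits displace the dye from DNA and so lower well fluorescence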
Active calls of the source: *.

How did O=C(Nc1ccccc1C(F)(F)F)O[C@@H]1CC[C@@]23CCCN2C(=O)CCC[C@H]3C1 do in these assays?
UHRF1 MBD2 ctr: -0.3; LEDGF integ inh: -2.4; PRMT1 inh: 3.8; MBD2 DNA inh: -2.1

What do the screens show for `COc1ccc(CC(N)c2csc(NC(=O)Nc3cccc(C(F)(F)F)c3)n2)cc1` (configuration not stated)?
UHRF1 MBD2 ctr: -0.7; LEDGF integ inh: 8.7; PRMT1 inh: -3.9; ABHD5 PLIN5 PPI: -2.4; MBD2 DNA inh: -4.2; rCAG RNA binder: 47.0*; rCAG bind conf: 26.1; dCAG dye counter: 7.1*

What do the screens show for `CCn1c2ccccc2c2cc(NC(=O)COC(=O)c3ccc(F)cc3F)ccc21`?
UHRF1 MBD2 ctr: 0.4; LEDGF integ inh: -2.9; PRMT1 inh: -0.9; MBD2 DNA inh: -3.1; rCAG RNA binder: 4.9

How did COc1ccccc1OCCCOc1ccc(/C=C2\SC(=O)NC2=O)cc1OC do in these assays?
UHRF1 MBD2 ctr: 1.4; LEDGF integ inh: -2.7; PRMT1 inh: -4.3; ABHD5 PLIN5 PPI: 5.6; MBD2 DNA inh: 2.0; rCAG RNA binder: 31.6

What do the screens show for `C=C(C)C(=O)N1CC2(CC(c3cccc(NC(=O)/C=C\C=C/C)c3)=NO2)C[C@H]1C(N)=O` (some centres not stated)?
UHRF1 MBD2 ctr: 3.9; LEDGF integ inh: 2.4; PRMT1 inh: 1.5; ABHD5 PLIN5 PPI: 9.0; MBD2 DNA inh: 2.1; rCAG RNA binder: 13.0

What do the screens show for `COC(=O)[C@]12C[C@H](CC(=O)N3CCN(C(=O)c4ccco4)CC3)C(=O)N(CCC3=CCCCC3)C1=C[C@H](COCc1ccccc1)O[C@@H]2C`?
UHRF1 MBD2 ctr: 0.6; LEDGF integ inh: 1.5; PRMT1 inh: -3.9; MBD2 DNA inh: 1.9; rCAG RNA binder: 5.4

Results for O=C(Nc1ccc(S(=O)(=O)Nc2nccs2)cc1)c1nn(-c2ccccc2)ccc1=O ?
UHRF1 MBD2 ctr: 0.8; LEDGF integ inh: 4.0; PRMT1 inh: 3.9; ABHD5 PLIN5 PPI: -12.4; MBD2 DNA inh: -0.4; rCAG RNA binder: 42.9*; rCAG bind conf: 55.4*; dCAG dye counter: 25.8*

How did COc1ccc(C2=NOC(Cn3nc(-c4ccccc4C)cc3C(=O)O)C2)cc1 (configuration not stated) do in these assays?
UHRF1 MBD2 ctr: 3.7; LEDGF integ inh: 1.8; PRMT1 inh: -0.4; ABHD5 PLIN5 PPI: 0.6; MBD2 DNA inh: 4.2; rCAG RNA binder: 38.8*; rCAG bind conf: 19.5; dCAG dye counter: 5.0*

How did O=C(NC1CCCCN(Cc2ccc(Cl)cc2)C1=O)C1C2CC3CC(C2)CC1C3 (configuration not stated) do in these assays?
UHRF1 MBD2 ctr: 2.1; LEDGF integ inh: -0.5; PRMT1 inh: 1.9; MBD2 DNA inh: 0.5; rCAG RNA binder: 7.5

How did CC(OP(=O)(O)C(NC(=O)[C@H](Cc1ccc(O)cc1)NC(=O)OC(C)(C)C)C(C)C)C(=O)O (some centres not stated) do in these assays?
UHRF1 MBD2 ctr: -0.6; LEDGF integ inh: 1.5; PRMT1 inh: -7.3; MBD2 DNA inh: 4.5

What do the screens show for `COc1cc(/C=C2/SC(=S)N(CC(=O)Nc3nc4ccccc4s3)C2=O)cc(OC)c1OC`?
UHRF1 MBD2 ctr: -1.0; LEDGF integ inh: -4.5; PRMT1 inh: 5.2; ABHD5 PLIN5 PPI: -17.6; MBD2 DNA inh: 0.0; rCAG RNA binder: 14.4

Results for CC(C)Oc1ccc(C(=O)N/N=C/c2ccc(-c3ccc(S(=O)(=O)Nc4ncccn4)cc3)o2)cc1 ?
UHRF1 MBD2 ctr: 8.4; LEDGF integ inh: 1.5; PRMT1 inh: 9.7; ABHD5 PLIN5 PPI: 4.9; MBD2 DNA inh: 2.7; rCAG RNA binder: 53.7*; rCAG bind conf: 64.7*; dCAG dye counter: 21.7*

How did COc1ccccc1NS(=O)(=O)c1cccc(NC(=O)Nc2cccc(Cl)c2)c1 do in these assays?
UHRF1 MBD2 ctr: -0.6; LEDGF integ inh: -0.6; PRMT1 inh: 0.6; ABHD5 PLIN5 PPI: -2.8; MBD2 DNA inh: -4.2; rCAG RNA binder: 35.0*; rCAG bind conf: 27.2; dCAG dye counter: 13.4*

What do the screens show for `COC(=O)c1ccccc1NC(=O)CN1C(=O)CSC1=O`?
UHRF1 MBD2 ctr: -0.1; LEDGF integ inh: 0.0; PRMT1 inh: 0.5; ABHD5 PLIN5 PPI: -1.8; MBD2 DNA inh: 3.1; rCAG RNA binder: 1.2

What do the screens show for `COC(=O)C1=C(C)N(CC(C)C)C(=S)NC1c1ccc(Cl)cc1` (configuration not stated)?
UHRF1 MBD2 ctr: 3.2; LEDGF integ inh: 0.8; PRMT1 inh: 6.6; MBD2 DNA inh: 9.9; rCAG RNA binder: 0.1

Results for Cc1ccc(S(=O)(=O)Nc2nc3ccc(S(=O)(=O)N4CCCC4)cc3s2)cc1 ?
UHRF1 MBD2 ctr: -0.3; LEDGF integ inh: 4.0; PRMT1 inh: 1.8; ABHD5 PLIN5 PPI: 4.8; MBD2 DNA inh: -2.7; rCAG RNA binder: 71.1*; rCAG bind conf: 74.3*; dCAG dye counter: 38.3*

How did Cc1c(NS(=O)(=O)c2ccc3c(c2)OCCO3)cccc1-c1nc2cccnc2s1 do in these assays?
UHRF1 MBD2 ctr: 2.6; LEDGF integ inh: 2.4; PRMT1 inh: -0.9; ABHD5 PLIN5 PPI: -3.2; MBD2 DNA inh: 1.0; rCAG RNA binder: 10.8

What do the screens show for `CCCCCC(=O)NC1CCCCN(Cc2cccc(Cl)c2)C1=O` (configuration not stated)?
UHRF1 MBD2 ctr: 2.4; LEDGF integ inh: 4.1; PRMT1 inh: -1.0; MBD2 DNA inh: -6.4; rCAG RNA binder: -3.0

How did CCOC(=O)C1=C(C)N=c2s/c(=C\c3ccc(O)c([N+](=O)[O-])c3)c(=O)n2C1c1ccccc1OC (configuration not stated) do in these assays?
UHRF1 MBD2 ctr: 6.7; LEDGF integ inh: -1.5; PRMT1 inh: 4.9; ABHD5 PLIN5 PPI: -11.1; MBD2 DNA inh: -0.3; rCAG RNA binder: 51.6*; rCAG bind conf: 87.8*; dCAG dye counter: 64.4*

Results for COc1cc(/C=C/c2[nH]c(=O)[nH]c(=O)c2[N+](=O)[O-])ccc1OCCC(C)C ?
UHRF1 MBD2 ctr: 2.0; LEDGF integ inh: -0.4; PRMT1 inh: 3.4; ABHD5 PLIN5 PPI: -1.1; MBD2 DNA inh: 7.1; rCAG RNA binder: 4.1

What do the screens show for `CC(/C=C1\SC(=S)N(NS(=O)(=O)c2ccc(C)cc2)C1=O)=C\c1ccccc1`?
UHRF1 MBD2 ctr: 2.5; LEDGF integ inh: -3.5; PRMT1 inh: 7.0; ABHD5 PLIN5 PPI: -1.0; MBD2 DNA inh: 3.8; rCAG RNA binder: 61.6*; rCAG bind conf: 86.7*; dCAG dye counter: 60.0*
